SMARCA2 activ = SMARCA2 (BRM) function activators, primary screen, cell-based, luminescence, high throughput. MG213 cells, MMTV-luciferase reporter, dexamethasone, overnight. activation, % at 9.1 µM. 370,000 compounds, 1% hits; in the data active means activation above about 7.8%
GASC-1 inh = inhibitors of GASC-1 histone demethylase, primary screen, biochemical, fluorescence, DELFIA europium; Lysine-specific demethylase 4C (Homo sapiens), Q9H3R0; GST-JMJD2C(1-420) H3K9me3 demethylation; inhibition, % at 2.35 µM; 330,000 compounds, 0.069% hits; AID 2099, 2009;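 active means more than half of a compound's replicate wells show inhibition beyond 50%, single wells judged on their own value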;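 further: signal counts dimethyl H3K9 product captured on neutravidin plate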
Target sequence (Q9H3R0 1-420 limits assumed): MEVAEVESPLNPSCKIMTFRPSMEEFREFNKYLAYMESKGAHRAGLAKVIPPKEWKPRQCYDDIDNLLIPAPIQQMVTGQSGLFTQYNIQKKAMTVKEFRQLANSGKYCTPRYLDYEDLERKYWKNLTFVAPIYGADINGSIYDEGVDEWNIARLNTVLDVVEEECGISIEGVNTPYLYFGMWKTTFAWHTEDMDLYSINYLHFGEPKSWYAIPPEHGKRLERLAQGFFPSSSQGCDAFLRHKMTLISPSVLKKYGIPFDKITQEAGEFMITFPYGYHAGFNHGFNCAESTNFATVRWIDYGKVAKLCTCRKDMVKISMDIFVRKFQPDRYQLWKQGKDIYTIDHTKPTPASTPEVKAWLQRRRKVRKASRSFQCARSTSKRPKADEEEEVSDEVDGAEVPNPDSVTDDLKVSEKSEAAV
PfM18AAP inh = PfM18AAP inhibitors, malaria aminopeptidase, primary screen, biochemical, QFRET, recombinant enzyme; M18 aspartyl aminopeptidase (Plasmodium falciparum 3D7); H-Glu-NHMec fluorogenic cleavage; inhibition, % at 7.35 µM; 290,000 compounds, 1.2% hits;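 active means inhibition above the campaign mean inhibition over all tested compounds plus 3 SD, cut at about 28% in these data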
beta cell repl = inducers of MIN6 beta-cell proliferation, primary screen, ATP luminescence, uHTS; MIN6 cells proliferation, ATPlite luminescence, 48 h; cells starved in 0.2% serum; 100% = growth in 10% serum; proliferation, % at 10 µM; 330,000 compounds, 0.29% hits; AID 2380, 2010;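 active means compounds whose signal lies at least 3.5 SD above the mean of all wells on their plate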
ALR inh = inhibitors of human ALR sulfhydryl oxidase, primary screen, biochemical, H2O2 detection, HRP-luminol luminescence, single point | FAD-linked sulfhydryl oxidase ALR (Homo sapiens), P55789 | 290,000 compounds, 3.8% hits | AID 485317, 2010 | inhibition, % (concentration not given with the values) | purified ALR, DTT oxidation;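 active means mean replicate inhibition above about 79%, with every replicate also reaching it, limit read from the data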
Exocytosis inh = LAMP-1 surface exposure blockers, TALL-104 cells – cell-based, flow cytometry, MLPCN library, primary screen; TALL-104 LAMP-1 surface exposure; cells stimulated with thapsigargin and PMA; inhibition, % at 10 µM; 360,000 compounds, 0.66% hits; AID 651702, 2012;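 active means inhibition above about 55%, limit read from the data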
Large screens that a line does not name were inactive. Sampled rows, rich in hits. Any-hit rate of the full collection: about 5.4%.

Cc1cccc(-c2ccc(NC(=O)C3CCN(CC4CC4)CC3)cc2)c1	none
COc1ccc(-c2csc3nc(-c4cccnc4)nc(Cl)c23)cc1OC	ALR inh 98
Cc1ccc2c(c1)c1c3n2CCN(C(=O)CN2CCN(C)CC2)C3CCC1 (configuration not stated)	ALR inh 91
Cc1ccc(NC(=O)NC(=O)CN2CCN(c3ccc(O)cc3)CC2)c(C)c1	PfM18AAP inh 30, ALR inh 99
O=C(O)c1cc(N/N=C/c2c(O)ccc3ccccc23)ccc1Cl	none (no result: ALR inh)
Cn1nc(SCC(=O)O)sc1=S	none
COC(=O)[C@]12C[C@H](CC(=O)NCC34CC5CC(CC(C5)C3)C4)C(=O)N(CCc3ccc(OC)c(OC)c3)C1=C[C@H](C(C)C)O[C@@H]2C1CC1	none (no result: GASC-1 inh, PfM18AAP inh, beta cell repl, ALR inh, Exocytosis inh)
CCOC(=O)C1CCCN(C(=O)/C(=C/c2ccco2)NC(=O)c2ccccc2)C1 (configuration not stated)	PfM18AAP inh 30
Cc1ccc(-n2c(SCC(=O)c3ccc(Br)cc3)nnc2-c2ccncc2)cc1	none (no result: GASC-1 inh, PfM18AAP inh, beta cell repl, ALR inh, Exocytosis inh)
CCCC[C@H]1C2CC(OC(=O)Nc3cccc(C#N)c3)C(C2)[C@H]2CCCCN21 (some centres not stated)	none (no result: GASC-1 inh, PfM18AAP inh, beta cell repl, ALR inh, Exocytosis inh)
CN(C)c1ccc(/C=N/NC(=O)c2ccccc2Cl)cc1	ALR inh 98
COc1cccc(/C=N/n2c(-c3cc(C)[nH]n3)n[nH]c2=S)c1OC	ALR inh 96
Cc1cc(C(F)(F)F)nn1Cc1n[nH]c(=S)n1-c1ccc(Cl)cc1	none
O=C(Nc1ccc(C(=O)O)cc1)/C(=C\c1ccco1)NC(=O)c1ccccc1Cl	PfM18AAP inh 30
O=C(Nc1nc2ccccc2s1)c1ccc(F)cc1	none
COC(=O)[C@]12C[C@H](CC(=O)NCCc3ccccc3OC)C(=O)N(Cc3ccc4c(c3)OCO4)C1=C[C@H](C(C)C)O[C@@H]2C1CC1	none (no result: GASC-1 inh, PfM18AAP inh, beta cell repl, ALR inh, Exocytosis inh)
C=CCNC(=O)c1ccccc1NC(=O)Nc1ccccc1	SMARCA2 activ 7.8
Cc1csc(Nc2ccccc2)[n+]1C	ALR inh 98
CCC(c1nnnn1C1CCCC1)N1CCN(c2ccccc2)CC1 (configuration not stated)	ALR inh 99
O=C1CC[C@@H](O)CCN1CC[C@H](Sc1ccc(Br)cc1)c1ccccc1	none (no result: PfM18AAP inh)
CC1CCCC(C)N1S(=O)(=O)c1ccc(Cl)cc1 (configuration not stated)	none
COc1cccc(NC(=O)C2CCCN2C(=O)Nc2ccc(Cl)cc2)c1 (configuration not stated)	none (no result: GASC-1 inh, PfM18AAP inh, beta cell repl, ALR inh, Exocytosis inh)
Cc1ccccc1-c1nnc2n1N=C(c1ccc(O)c(O)c1)CS2	none (no result: GASC-1 inh, PfM18AAP inh, beta cell repl, ALR inh, Exocytosis inh)
Cc1ccc(C)c(NC(=S)Nc2ncccc2C)c1	ALR inh 79.5
CCOC(=O)C1=C(Cc2ccc(OC)cc2)C(=O)c2ccccc2C1=O	Exocytosis inh 105.2 (no result: SMARCA2 activ, GASC-1 inh, beta cell repl, ALR inh)
COc1ccc(C2CC(=O)c3c(O)cc(O)cc3O2)cc1O (configuration not stated)	none (no result: GASC-1 inh, PfM18AAP inh, beta cell repl, ALR inh)
COc1ccc(C)cc1S(=O)(=O)Nc1ccc2c(c1)OCCO2	none
COc1cc(/C=N/N2C(=O)c3ccccc3C2=O)ccc1O	none
CCN1Cc2nnn(CC3CCCCC3)c2-c2ccccc2S1(=O)=O	none (no result: GASC-1 inh, PfM18AAP inh, beta cell repl, ALR inh, Exocytosis inh)
O=C1CCCC/C1=N\Nc1ccc(C2CCCCC2)cc1	ALR inh 98 (no result: SMARCA2 activ, Exocytosis inh)
O=C(CCN1CCN(C(c2ccccc2)c2ccccc2)CC1)N/N=C/c1ccc(O)cc1	ALR inh 98.4
CC(=NC1CCCC1)c1c(C)[nH]n(-c2nc3ccccc3s2)c1=O	ALR inh 93
